TrxR1 inh = blocks rat thioredoxin reductase 1; 390,000 compounds, 1% hits; O89049; recombinant rTrxR1, NADPH fluorescence consumption, selenite substrate; AID 588453; Potency, µM (highest dose often 114 µM), usual class: inhibitors; also: nearly all actives have a fitted effect of over 65% in size
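Rat TrxR1 (90 nM in the dispensed reagent) was pre-reduced with 400 uM NADPH for 5 min at room temperature, then incubated with compound for 15 min. After 400 uM selenite was added, NADPH fluorescence (Ex 340/Em 450 nm) was followed for 8 min.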
VDR inhibitor = inhibitors of human vitamin D receptor. 400,000 compounds, 0.93% hits. Potency, µM, most hits filed as inhibitors. AID 504847. VDR-SRC2-3 peptide fluorescence polarization, 2 h. P11473
Target sequence (P11473 whole entry, looked up): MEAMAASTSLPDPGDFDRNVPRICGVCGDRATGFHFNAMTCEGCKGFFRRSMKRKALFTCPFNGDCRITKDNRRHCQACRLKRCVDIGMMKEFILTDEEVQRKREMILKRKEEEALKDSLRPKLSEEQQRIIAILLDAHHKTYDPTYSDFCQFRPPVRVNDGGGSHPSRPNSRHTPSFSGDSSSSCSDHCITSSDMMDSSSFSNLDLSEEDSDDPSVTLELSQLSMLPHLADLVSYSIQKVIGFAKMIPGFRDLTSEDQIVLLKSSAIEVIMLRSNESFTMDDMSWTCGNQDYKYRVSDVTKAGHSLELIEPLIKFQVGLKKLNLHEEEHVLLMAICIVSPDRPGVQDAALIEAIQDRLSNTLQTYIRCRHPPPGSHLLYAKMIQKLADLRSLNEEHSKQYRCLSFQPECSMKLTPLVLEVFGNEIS
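Fluorescence polarization assay of small-molecule disruption of VDR binding to coregulator peptide SRC2-3. Compounds and controls pin-transferred, then read after 2 h incubation at ambient room temperature.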
IDH1 R132H inh = blocks human mutant IDH1 R132H enzyme. O75874. IDH1-R132H enzyme, NADPH consumption, diaphorase/resazurin fluorescence. Potency, µM (doses to about 76.6 µM), usual class: inhibitors. 390,000 compounds, 0.093% hits. AID 602179; also: nearly all actives have a fitted effect of over 65% in size
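IDH1-R132H (0.5 ug/mL) preincubated 30 min with compound, then NADPH (0.016 mM) and alpha-KG (2 mM) added; 80 min at RT, pH 7.5. Remaining NADPH coupled via diaphorase/resazurin to fluorescence (540/590 nm); concentration-response curves normalized to no-enzyme control.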
TrxR1 substrate = rat thioredoxin reductase 1 substrate activity. purified TrxR1 substrate turnover, NADPH consumption readout. Potency, µM (top dose mostly 114 µM). 390,000 compounds, 0.01% hits; also: nearly all actives have a fitted effect of over 50% in size
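Rat TrxR1, dispensed at 90 nM, was prereduced with 400 uM NADPH (final) for 5 min at ~22 deg C, then incubated with compound 15 min before 400 uM selenite. A first-read NADPH fluorescence drop versus no-compound background flagged substrates.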
PLK1 PBD block = PLK1 (human) polo-box domain binding inhibition | P53350 | Plk1 PBD binding of FITC phosphopeptide, fluorescence polarization | Potency, µM, actives largely listed as inhibitors | 360,000 compounds, 2.8% hits | AID 720504; also: series mostly up to about 57 µM; nearly all actives have a fitted effect of over 65% in size
Sfp inh = inhibitors of Bacillus subtilis Sfp phosphopantetheinyl transferase. Q9F4F7. Biochemical Sfp PPTase activity, qHTS. Potency, µM, most hits filed as inhibitors. 310,000 compounds, 3.5% hits. AID 1490;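 also: the enzyme is Sfp with the accession as filed and its product quenches rhodamine fluorescence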
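Fluorescence-quenching assay with 15 nM Sfp, 5 uM rhodamine-CoA and 12.5 uM BHQ-2-labelled ybbR peptide in pH 7.6 Hepes/MgCl2 buffer. Enzyme was pre-incubated with compound for 15 min at room temperature. Rate was taken from the 30-min fluorescence change (525/598 nm).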
Hits are given with their value; . = inactive; ? = inconclusive; / = no result shown; ! = not active in a repeat; [ ] = dose if it differs, or a comment. In the library only some 5.2% were active in any assay of this set; here they are far more common. Calls follow the shape of the dose curve; as a rule, active = well fitted curve in the direction sought with a large enough effect; inconclusive = small, poorly fitted or top-dose-only effect, or another doubt; inactive = no such curve, though single readings can be large; an effect the other way counts as inactive or inconclusive.

SMILES | TrxR1 inh | VDR inhibitor | IDH1 R132H inh | TrxR1 substrate | PLK1 PBD block | Sfp inh
O=S(=O)(Nc1ccc(C(F)(F)F)cc1)c1cnc[nH]1 | . | . | . | . | 29.9µM | .
COc1ccc(COC(=O)c2[nH]c3c(c2C)C(=O)CC(c2ccc(OC)c(OC)c2)C3)cc1 (stereo not drawn) | . | . | . | . | / | /
CCCCOC(=O)C1[C@H]2C(=O)N(c3ccccc3CC)C[C@]23C=C[C@H]1O3 (stereo partly drawn) | . | . | . | . | . | .
COc1ccc(OC)c(NC(=O)CCc2c(C)nc3c(c(C)nn3C(C)(C)C)c2C)c1 | . | . | . | . | / | /
Cc1cc(NC(=O)CSc2nc(N)c(NC(=O)c3ccccc3)c(=O)[nH]2)no1 | . | . | . | . | . | .
CCOC(=O)c1c(-c2ccc(Cl)cc2)csc1NC(=O)CNCc1ccco1 | . | . | . | . | . | 50µM
COc1cc2c(NC3CCN(C)CC3)nc(N3CCCN(C)CC3)nc2cc1OCCCN1CCCC1 | 50µM | / | / | . | / | /
COc1cc(Br)c(CC(=O)NO)cc1OC | . | / | / | . | / | /
CN1CCN(c2nc(-c3ccccn3)nc3ccccc23)CC1 | . | . | . | . | . | .
CN1CCC(=NNC(=O)C(=O)Nc2cccc(Br)c2)CC1 | . | 71µM | . | . | 12µM | .
Cc1nc2ccccc2n1CCc1ccccc1 | . | . | . | . | . | .
CC1CCCCN1CC(=O)Nc1ccc(N2CCCCCC2)cc1 (stereo not drawn) | . | . | . | . | . | 44.7µM
COc1ccc(-n2c(=O)c3c4c(sc3n(Cc3ccccc3)c2=O)CCC4)c(OC)c1 | . | . | . | . | / | /
CCN1CCN(CCCN(Cc2ccco2)C(=S)Nc2ccc(C)c(Cl)c2)CC1 | . | . | . | . | . | .
Cc1cc(NC(=O)CSc2nc(Cc3ccc(O)cc3)c(C)[nH]2)no1 | 15.8µM | . | . | . | . | .
O=C1C(=Cc2ccco2)C(=O)c2ccccc21 | ? | . | . | . | ? | .
CCOC(=O)c1ccc(CC(=O)c2oc3cc(O)ccc3c2C)o1 | ? | . | . | . | . | ?
Cc1ccc(N(CC(O)CN2C(=O)NC(C)(C)C2=O)S(=O)(=O)c2ccc([N+](=O)[O-])cc2)cc1 (stereo not drawn) | . | . | . | . | . | .
CN1C(=O)/C(=C2\SC(N)=NC2=O)c2ccccc21 | . | . | . | . | . | 56µM
Cc1sc2ccccc2c1CNC[C@H]1O[C@@H](n2cnc(C(N)=O)n2)[C@H](O)[C@@H]1O | . | . | . | . | . | /
Cc1cc(C)nc(NC2=NCCN2C(=O)NC2CCCCC2)n1 | . | . | . | . | 7.52µM | .
O=C(c1ccc(S(=O)(=O)Cc2ccccc2F)c([N+](=O)[O-])c1)N1CCCCCC1 | . | . | . | . | . | .
COc1ccccc1-n1c(-c2cccnc2)n[nH]c1=S | . | . | . | . | . | 50µM
O=C(CSc1nc2nccnc2c(=O)n1CCc1c[nH]c2ccccc12)Nc1ccc(F)cc1 | . | . | . | . | / | /
CC(C)[C@H]1CN=C2N(CCNC(=O)CCC3CCCCC3)[C@H](Cc3ccc(O)cc3)CN21 | . | . | . | . | 26.7µM | .
SMILES | TrxR1 inh | VDR inhibitor | IDH1 R132H inh | TrxR1 substrate | PLK1 PBD block | Sfp inh
CCOC(=O)c1ccc(NC(=O)CSc2nnc(CCc3ccc(C)o3)n2-c2ccccc2)cc1 | ? | . | . | . | . | 15.8µM
COc1cccc(-c2nc(CS(=O)(=O)CC(=O)NCc3cccc(Cl)c3)c(C)o2)c1 | . | . | . | . | / | /
COc1cc(NC(=O)Cc2cccs2)cc(OC)c1 | . | . | . | . | 3.4µM | .
COc1ccc2[nH]c(=O)c(CNc3ccccc3OC)cc2c1 | . | . | . | . | . | 15.8µM
O=C(CN1C(=O)/C(=C2\SC(=S)N(CCS(=O)(=O)O)C2=O)c2ccccc21)Nc1cccc(Br)c1 | ? | ? | . | . | 6.7µM | 56µM
Nc1cccc(S(=O)(=O)N2CCOCC2)c1 | . | . | / | . | / | /
O=C1NC(=Nc2ccc(O)cc2)S/C1=C/c1ccco1 | . | . | . | ? | . | .
CC1CCCCN1CC(=O)NC(c1ccccc1)c1ccccc1 (stereo not drawn) | . | . | . | . | . | 79.4µM
CC(O)(c1cccnc1)c1nc(-c2ccc(S(C)(=O)=O)cc2)cs1 (stereo not drawn) | / | / | / | / | . | /
CC[C@H](C)[C@H](NC(=O)[C@H](CC(=O)O)NC(=O)[C@H](CC(C)C)NC(=O)[C@H](NC(C)=O)C(c1ccccc1)c1ccccc1)C(=O)N[C@H](C(=O)N[C@@H](Cc1c[nH]c2ccccc12)C(=O)O)[C@@H](C)CC | / | . | / | / | / | .
CCN(CC)C(=O)CSc1nc(C)cc(-c2cccs2)c1C#N | . | . | . | . | 21µM | 40µM
Cc1ccc(-c2cn(-c3ccccc3)c(=S)[nH]2)cc1C | . | . | . | . | 29.9µM | .
CC(Sc1nc(-c2ccccc2)cc(C(F)(F)F)n1)C(=O)N1CCCC1 (stereo not drawn) | . | . | . | . | . | .
CC1=NN(c2ccccc2)C(=O)/C1=C\c1sccc1C | . | ? | . | . | 10.6µM | .
O/N=C/c1cc(Br)ccc1OCc1ccccc1F | . | . | . | . | . | /
O=C(C1=C[C@@H]2[C@H]3C(=O)N(c4cccc(Cl)c4)C(=O)[C@H]3[C@@H](C(=O)c3ccc(Cl)cc3)N2C=C1)c1ccccc1 | 50µM | . | . | . | ? | .
O=[N+]([O-])c1ccc2nc(NCCCO)nc(-c3ccccc3)c2c1 | . | ? | . | . | 21µM | ?
CCC(=O)Nc1ccc(C2=Nn3c(nnc3C(C)C)SC2)cc1 | . | . | . | . | 23.8µM | ?
CC(=O)Nc1ccc(SCC(c2ccccc2)N2CCN(C)CCC2=O)cc1 (stereo not drawn) | . | . | / | . | / | .
CC1(OC(=O)C2CCCC2)C(=O)C=C2C=C(c3ccsc3)OC=C2C1=O (stereo not drawn) | . | ? | . | . | ? | .
COc1cc(/C=C(/C#N)C(=O)c2c(C)[nH]c3ccccc23)ccc1OCC#N | ? | . | . | . | . | .
O=C(O)CN1C(=O)/C(=C\c2cc(Br)ccc2OCc2ccccc2F)SC1=S | . | ? | . | . | 19µM | .
CC[C@H](C)[C@H](NC(=O)[C@H](Cc1ccc(O)cc1)NC(=O)[C@@H](NC(=O)[C@@H](N)CCCN=C(N)N)C(C)C)C(=O)N[C@@H](Cc1cnc[nH]1)C(=O)N1CCC[C@H]1C(=O)N[C@@H](Cc1ccccc1)C(=O)O | / | . | / | / | / | .
O=C1/C(=C/c2ccco2)SC(=S)N1c1cccnc1 | ? | . | . | . | 16.8µM | 31.6µM
COc1ccc(-c2oc3ncn4nc(-c5ccccc5C)nc4c3c2-c2ccc(OC)cc2)cc1 | . | . | . | . | / | /
SMILES | TrxR1 inh | VDR inhibitor | IDH1 R132H inh | TrxR1 substrate | PLK1 PBD block | Sfp inh
CC1(C(=O)NS(=O)(=O)c2ccc(F)cc2F)CCN1C(=O)CCc1ccccc1 (stereo not drawn) | / | / | / | / | . | /
CCOC(=O)c1ccc(NC(=O)c2ccccc2[N+](=O)[O-])cc1 | . | ? | . | . | 30µM | .
COc1ccccc1N1CCN(C(=O)Cn2ncc3ccsc3c2=O)CC1 | . | . | . | . | / | /
Cc1ccccc1C(=O)N=c1c(C#N)cc2c(=O)n3cccc(C)c3nc2n1Cc1ccco1 | / | / | / | / | / | 50µM
CCOc1cc(CNCCc2ccc(S(N)(=O)=O)cc2)cc(Cl)c1OCc1ccccc1 | . | . | . | . | . | 3.5µM
Cc1cccc(S(=O)(=O)C(C#N)c2nc3ccccc3nc2N2CCCC2)c1 (stereo not drawn) | . | . | . | . | 29.9µM! | .
O=C(Nc1ccc(C(F)(F)F)cc1)c1ccc2ncsc2c1 | . | ? | . | . | . | 79µM
c1ccc2c(N3CCCCC3)nc(N3CCCCC3)nc2c1 | . | . | . | . | . | ?
